CRE-bla Fsk: alters forskolin-stimulated CRE reporter signaling in CHO cells. CHO CRE-bla reporter (cAMP response element driving beta-lactamase), forskolin EC10, beta-lactamase ratio. Potency, µM (doses to about 38.2 µM), for the others: top-dose activity change, negative = inhibition, hits mostly activators. 2.5% of 71,000 active; active = well fitted activation curve with a large enough effect in the signal ratio, with a control signal flat, not every such curve was filed as active; inconclusive = small, poorly fitted or top-dose-only effect, or effect the other way, or a change in a side signal; the % refers to the signal ratio; note: potency is the fitted concentration of half-maximal effect; % of control where 0% means no effect
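Forskolin analogue NKH 477 at EC10 stimulated CRE-driven beta-lactamase in CHO cells alongside compound dilution series. Beta-lactamase was measured with CCF4, excitation 405 nm, emission ratio 460/530 nm.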
AID923: qHTS Assay for Allosteric/Competitive Inhibitors of Caspase-1: Spectroscopic Profiling in AFC Spectral Region | 1.1% of 75,000 active | Potency, µM (titrated, usually from 57.5 µM), for the others: at the top dose fluorescence increase, most hits filed as activators | AID 923, 2007 | compound fluorescence, AFC spectral region (405/520 nm); note: potency is the fitted concentration of half-maximal effect; 0% is about no effect
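Titrations up to 57 uM read every 20 sec for 3 min (405/520 nm) with 50 nM caspase 1 and 5 uM Ac-WEHD-AFC, pH 7.5 HEPES buffer. Fluorescence-vs-time intercept gave baseline, scaled against on-plate AFC standard.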
4-MU autofl: compound fluoresces in the 4-MU spectral region; compound autofluorescence, 340/450 nm, 4-MU equivalents; active compounds read high; max dye-equivalent concentration, M; 11% of 59,000 active; AID 589; in the data active = max dye-equivalent concentration above about 10 nM; inconclusive = mostly about 1.1 nM to 9.6 nM
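Intrinsic fluorescence at 340/450 nm (ex/em) was read after 15 min at room temperature in pH 8.0, 100 mM Tris. Each compound concentration expressed as 4-MU-equivalent concentration from a six-point 4-MU standard series on each plate.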
A350 fluor: A350 region autofluorescence | Compound autofluorescence, 340/450 nm, Alexa 350 dye-equivalents; active compounds read high | 11% of 59,000 active | max dye-equivalent concentration, M | AID 590; in the data active = max dye-equivalent concentration above about 10 nM; inconclusive = mostly about 1.1 nM to 9.6 nM
HADH2 inh: inhibitors of human HADH2 dehydrogenase; Q99714; recombinant HADH2, NADH fluorescence, beta-hydroxybutyryl-CoA; Potency, µM (titrated, usually from 57.1 µM), for inactives: top-dose activity change, negative = inhibition, most hits filed as inhibitors; 3.4% of 73,000 active; AID 886; note: potency is the fitted concentration of half-maximal effect; % is set by controls: 0 for no effect and ±100 for the full control effect; nearly all actives have a fitted effect of over 60% in size
Target sequence (Q99714 whole entry, looked up, one chain of several): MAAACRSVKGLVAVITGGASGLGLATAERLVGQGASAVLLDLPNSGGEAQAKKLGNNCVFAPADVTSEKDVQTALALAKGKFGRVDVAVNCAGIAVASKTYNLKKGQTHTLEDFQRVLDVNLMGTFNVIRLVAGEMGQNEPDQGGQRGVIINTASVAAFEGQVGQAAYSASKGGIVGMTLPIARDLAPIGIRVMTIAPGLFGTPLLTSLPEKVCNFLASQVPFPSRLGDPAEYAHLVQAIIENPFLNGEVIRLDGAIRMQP
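NADH fluorescence (ex 360/em 450 nm) read every 30 s for 4 min; activity taken as last-minus-first time point difference. Enzyme 20 nM, NAD+ 1 mM, beta-hydroxybutyryl-CoA 90 uM, pH 9.0 Tris buffer.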
HSD17B inhib: blocks hydroxysteroid 17-beta dehydrogenase activity; recombinant HSD17B10, NADH fluorescence kinetic; AID 893; Potency, µM (doses to about 57.1 µM), for the others: top-dose activity change, negative = inhibition, most hits filed as inhibitors; Q99714; 7.6% of 75,000 active;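 note: the protocol describes HADH2 (HSD17B10) and not the HSD17B4 of the title; potency is the fitted concentration of half-maximal effect; % is set by controls: 0 for no effect and ±100 for the full control effect; nearly all actives have a fitted effect of over 70% in size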
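His-tagged E. coli-expressed HADH2 at 20 nM in 100 mM Tris-HCl pH 9.0 with 0.01 % Tween-20, preincubated 15 min with compound at room temperature. Reaction with 1 mM NAD+ and 90 uM beta-hydroxybutyryl coenzyme A; NADH fluorescence (360/450 nm) read kinetically over 4 min, last minus first point.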
* marks the source's active call; other numbers are inactive results; i = inactive; ? = inconclusive; . = not tested or not shown; [ ] = dose if it differs, or a comment. Compounds with a hit are over-represented: about 14% of the library has one in this group of screens. Unless noted, calls come from the whole dose curve; as a rule, active = well fitted curve in the direction sought with a large enough effect; inconclusive = small, poorly fitted or top-dose-only effect, or another doubt; inactive = no such curve, though single readings can be large; an effect the other way counts as inactive or inconclusive.

SMILES	CRE-bla Fsk	AID923	4-MU autofl	A350 fluor	HADH2 inh	HSD17B inhib
CC(=O)OC[C@H]1O[C@@H](CCO/N=C2/[C@H]3O[C@@H]3[C@@H](O)[C@H]3[C@H]2CCn2c(=O)n(-c4ccccc4)c(=O)n23)C=C[C@@H]1OC(C)=O	.	-6%[11.5 µM]	.	.	?	-4%[11.4 µM]
Cc1nn(-c2ccccc2)c2sc(-c3n[nH]c(=S)o3)cc12	5µM*	1%	2.1e-07M*	2.3e-07M*	20µM*	16µM*
CCOc1cc(NC(=O)c2ccco2)c(OCC)cc1NC(=O)Cc1ccc(OC)c(OC)c1	?	3%	1.1e-07M*	1.7e-07M*	i	?
NC(CCC(=O)N[C@@H](CS)C(=O)NCC(=O)O)C(=O)O (some centres not stated)	.	-2%	.	.	.	-3%
O=C(O)CCCN1CCCCC1	3%[7.6 µM]	7%[11.5 µM]	i	i	3%[11.4 µM]	7%[11.4 µM]
CC(C)C[C@@H](CC(=O)N[C@@H](CCC(=O)O)CC(=O)O)NC(=O)[C@@H]1CCCC[C@H]1NC(=O)C[C@@H](NC(=O)C[C@H](Cc1ccccc1)NC(=O)[C@@H]1CCCC[C@H]1N)C(C)C	-18%	.	.	.	7%	.
O=C(Nc1cccnc1)c1cnn2c(C(F)F)cc(C3CC3)nc12	7.9µM*	0%	i	i	6%	-6%
Cn1c(C(=O)NCCCN2CCOCC2)cc2c(=O)n(C)c3ccccc3c21	?	-1%	.	.	?	7.9µM*
CCOC(=O)c1cnn2c(C(F)F)cc(C3CC3)nc12	?	0%	1.8e-08M*	1.9e-08M*	2%	?
O=c1[nH]c2ccc(S(=O)(=O)N3CCN(C4CCCCC4)CC3)cc2[nH]c1=O	?	6%	?	?	?	32µM*
N#Cc1ccc(CN2CC3(CCN(C(=O)c4cc(C(F)(F)F)cc(C(F)(F)F)c4)CC3)C2)cc1	-2%	3%	i	i	-17%	2%
N#Cc1c(NC(=O)c2ccncc2)sc2c1CCC2	-5%	-2%	i	i	7.9µM*	?
Cc1ncoc1C(=O)Nc1cccc(Cl)c1	8%	1%	i	i	?	-7%
COc1cccc2c(=O)c(C(=O)NCc3cccs3)c[nH]c12	?	1%	i	i	?	25µM*
CN1C(=O)NC(c2ccccc2)C2=C1CN(Cc1ccco1)C2=O (configuration not stated)	-4%	-5%	.	.	-7%	-5%
COc1ccc(-n2nc(C(=O)Nc3ccc4c(c3)OCO4)c3ccccc3c2=O)c(OC)c1	?	-1%	i	i	6%	3%
COc1cc2c(cc1OC)/C(=C/C#N)NC(C)(C)C2	2µM*	5%	2.6e-08M*	2.7e-08M*	-10%	-7%
CC(C)C(NC(=O)C(Cc1ccc(O)cc1)NC(=O)C(NC(=O)C(F)(F)F)C(C)C)C(=O)O (configuration not stated)	.	0%	.	.	.	2%
CC(C)C[C@@H](CC(=O)N[C@@H](CCC(=O)O)CC(=O)O)NC(=O)[C@@H]1CNCC[C@H]1NC(=O)C[C@@H](NC(=O)C[C@H](Cc1ccccc1)NC(=O)[C@@H]1CNCC[C@H]1N)C(C)C	-14%	.	.	.	13%	.
CC(=O)OC[C@H]1O[C@@H](O/N=C(\C)CCN2CCc3nc(-c4ccccc4)c(-c4ccccc4)cc3C2)[C@H](OC(C)=O)[C@@H](OC(C)=O)[C@H]1OC(C)=O	.	4%[11.5 µM]	.	.	6%[11.4 µM]	2%[11.4 µM]
Cc1cc2c(C)nc(-c3ccccc3)nc2o1	0.4µM*	2%	i	i	14%	5%
CN(C)C=Nc1ncc2c3ccccc3n(CCN(C)C)c2c1C#N	0%	1%	9.1e-08M*	1.1e-07M*	-19%	?
CCc1ccc(CNc2ccc(N3CCN(C(C)=O)CC3)cc2)cc1	16%	-1%	i	i	1%	25µM*
Cc1ccc2[nH]c3c(c2c1)CN(C(=O)CN1CC(C)OC(C)C1)CC3 (configuration not stated)	.	.	2.1e-08M*	2.5e-08M*	.	.
CN(C)CCCNc1oc(-c2ccccc2)nc1C#N	-2%	0%	?	?	25µM*	25µM*
SMILES	CRE-bla Fsk	AID923	4-MU autofl	A350 fluor	HADH2 inh	HSD17B inhib
O[C@H](CN1CCN(c2cccc(Cl)c2)CC1)C(c1ccccc1)c1ccccc1	?	0%	i	i	12%	5%
Cc1cc(CC(=O)O)c(C)cc1CC(=O)O	.	.	5.3e-08M*	6.3e-08M*	.	.
Cn1c(SCC(=O)N2CCCCCC2)nc2c([nH]c3ccccc32)c1=O	6%	0%	4.5e-08M*	4.4e-08M*	4%	?
c1cc(OCC2CO2)cc(OCC2CO2)c1 (configuration not stated)	-4%	-6%	.	.	7%	2%
c1ccc2c(c1)[nH]c1c(N3CCN(C4CCCCC4)CC3)ncnc12	.	.	?	1.2e-08M*	.	.
CN(C)C=Nc1ncc2c3ccccc3n(Cc3ccccc3)c2c1C#N	?	1%	3.9e-07M*	4.2e-07M*	32µM*	-5%
COCCn1nnnc1C(c1ccc(OC)cc1OC)N1CCN(c2ccccc2F)CC1 (configuration not stated)	-14%	-1%	i	i	-6%	11%
O=C(Nc1ccc(Cl)cc1)Nc1ccc(N2CCOCC2)cc1	2%	0%	i	i	-6%	2%
CC1CCN(CCCNC(=O)c2cc3c(=O)n(C)c4ccccc4c3n2C)CC1	10%	1%	.	.	1%	32µM*
Cc1ccc(OCCCn2c(CO)nc3ccccc32)cc1	-15%	-3%	i	i	4%	-2%
Cn1c(C(=O)Nc2ccc3c(c2)OCCO3)cc2c(=O)n(C)c3ccccc3c21	0.4µM*	3%	.	.	-3%	?
CC(C)=CCC/C(C)=C/CO/N=C1/C[C@@H](O)[C@@H](O)[C@@H]2[C@@H]3C(=O)N(Cc4ccc5c(c4)OCO5)C(=O)[C@H]3CC[C@@H]12	.	-1%[11.5 µM]	.	.	-2%[11.4 µM]	0%[11.4 µM]
c1nc(N2CCOCC2)c2cc(-c3ccoc3)ccc2n1	?	2%	i	i	-17%	1%
CCOC(=O)c1sc2nc(CC(=O)OC)nc(NCc3ccco3)c2c1C	10µM*	-1%	i	?	-8%	25µM*
O=S(=O)(O)c1cc(O)c2c(N=Cc3ccccc3O)cc(S(=O)(=O)O)cc2c1	?	2%[11.5 µM]	1e-07M*	1.2e-07M*	2µM*	4µM*

Source: PubChem
